Screening data deposited in PubChem BioAssay by National Center for Advancing Translational Sciences (NCATS).
An excerpt weighted towards active compounds, which were near 7.4% of everything screened.
FLuc counter – inhibits or activates purified firefly luciferase, miR-21 counter-screen | 360,000 tested, 6.9% active | P08659 | purified FLuc, Km substrates, luminescence inhibition | Potency, µM (doses to about 57.5 µM), inactives show at the highest dose activity change, negative = inhibition, actives largely listed as inhibitors;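 also: plate controls were vehicle for no effect and reference inhibitor for full effect; nearly all actives have a fitted effect of over 55% in size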
Target sequence (P08659 whole entry, looked up): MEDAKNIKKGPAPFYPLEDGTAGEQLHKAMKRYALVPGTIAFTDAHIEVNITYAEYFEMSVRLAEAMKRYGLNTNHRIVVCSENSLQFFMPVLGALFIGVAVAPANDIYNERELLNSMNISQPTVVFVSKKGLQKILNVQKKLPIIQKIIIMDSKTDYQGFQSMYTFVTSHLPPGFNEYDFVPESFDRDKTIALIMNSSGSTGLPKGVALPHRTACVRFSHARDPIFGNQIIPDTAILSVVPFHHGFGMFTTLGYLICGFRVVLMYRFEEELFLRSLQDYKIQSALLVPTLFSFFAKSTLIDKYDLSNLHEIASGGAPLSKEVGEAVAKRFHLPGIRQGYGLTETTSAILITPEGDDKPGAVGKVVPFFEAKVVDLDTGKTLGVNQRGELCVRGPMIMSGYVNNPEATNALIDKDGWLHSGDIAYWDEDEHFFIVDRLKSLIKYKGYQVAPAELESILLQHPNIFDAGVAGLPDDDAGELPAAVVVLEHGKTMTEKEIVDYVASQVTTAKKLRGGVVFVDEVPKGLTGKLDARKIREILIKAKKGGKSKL
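Purified P. pyralis luciferase, 10 nM final, with Km-level 10 uM D-luciferin and 10 uM ATP in 50 mM Tris acetate pH 7.5, 10 mM Mg acetate, 0.01% Tween-20, 0.05% BSA; 6-point qHTS titration about 60 µM downward; luminescence read.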
Rab9 promoter act – Rab9 promoter activation | Huh7 Rab9 promoter-luciferase reporter, luminescence, 24 h | Potency, µM (highest dose often 9.22 µM), without a hit: at the top dose activation, negative = inhibition, actives largely listed as activators | 320,000 tested, 2.8% active | AID 485297; also: % of control where 0% means no effect; nearly all actives have a fitted effect of over 60% in size
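Cell-based reporter: Huh7 stable for Rab9 promoter-driven luciferase, plated in reduced-serum medium with 10% FBS at 1500 cells/well, compound-treated 24 h at 37 °C, luminescence read after 10 min reagent.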
NPC1 prom act – activates the NPC1 promoter | AID 485313 | 320,000 tested, 2.4% active | Potency, µM (top dose mostly 9.22 µM), for the others: top-dose activation, most hits filed as activators | Huh7 NPC1 promoter luciferase reporter, 24 h; also: % of control where 0% means no effect; nearly all actives have a fitted effect of over 60% in size
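Readout is luciferase luminescence, reflecting NPC1 promoter activation in stably transfected Huh7 cells after 24 h compound exposure at 37 °C in reduced-serum medium with 10% FBS.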
ELG1 genotox – genotoxicity induction in ELG1-luciferase HEK293T cells. AID 504466. 330,000 tested, 1.3% active. Potency, µM (series often up to 46 µM), without a hit: at the highest dose activity change, positive = activation, hits mostly activators. HEK293T ELG1-luciferase reporter, luminescence, 16 h; also: % of control where 0% means no effect; nearly all actives have a fitted effect of over 60% in size
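Genotoxic stress is detected as increased luminescence from luciferase-tagged ELG1 in HEK293T cells, measured with ONE-Glo after a 16 hr treatment at 37 °C.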
Luc counter – counter-screen: inhibitors of Kinase-Glo firefly luciferase | Q27757 | Kinase-Glo luciferase, ATP luminescence, 8 min | Potency, µM (doses to about 38.3 µM), without a hit: at the top dose activity change, negative = inhibition, usual class: inhibitors | 200,000 tested, 0.28% active | AID 1379; also: % is scaled to controls: 0 for no effect and ±100 for the full control effect; nearly all actives have a fitted effect of over 60% in size
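Kinase-Glo luciferase light output from ATP and luciferin was measured with 10 uM ATP, within the enzyme's linear range. Buffer: 50 mM imidazole pH 7.2, 50 mM KCl, 7 mM MgCl2, 0.01% Tween 20, 0.05% BSA; luminescence read after 8 min at ambient temperature.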
SMN2 splice up – increases expression of the SMN2 splice variant; HEK293 SMN2-luciferase splicing reporter, luminescence, 30-36 h; Potency, µM (doses to about 46.1 µM), for the others: top-dose activity change, positive = activation, most hits filed as activators; 210,000 tested, 2.8% active; AID 1458; also: % of control where 0% means no effect; nearly all actives have a fitted effect of over 55% in size
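HEK293 cells carry an SMN2 […]–luciferase reporter in which exon 7 inclusion puts luciferase in frame. Cells were plated 10-12 h before compound addition, then incubated 30-36 h at 37C. ONE-Glo luminescence was read; sodium butyrate at 4.5 mM final served as control.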
Starred values were filed as active, the others as inactive; ? = inconclusive; nt = no result shown; [ ] = remark or other dose. Calls follow the shape of the dose curve; as a rule, active = well fitted curve in the direction sought with a large enough effect; inconclusive = small, poorly fitted or top-dose-only effect, or another doubt; inactive = no such curve, though single readings can be large; an effect the other way counts as inactive or inconclusive. Potency is read from the fitted curve at half-maximal effect.

SMILES	FLuc counter	Rab9 promoter act	NPC1 prom act	ELG1 genotox	Luc counter	SMN2 splice up
COc1ccc(C2(C)NC(=O)N(CC(=O)Nc3ccc4ccccc4c3)C2=O)cc1OC (stereo not drawn)	2%	-1%	-1%	-7%	nt	nt
Cc1ccc(-c2nc(S(=O)(=O)c3ccc(C)cc3)c(N(C)C)o2)cc1	2%	2%	?	-1%	nt	nt
O=C(Nc1ccc2c(c1)OCO2)c1cccc(Cl)c1	9.5µM*	2.2µM*	3.2µM*	?	?	16µM*
CCCCNc1c(-c2cccc(-c3cc(C(C)=O)cs3)c2)nc2ccc(C)cn12	11µM*	2%	12%	-16%	nt	nt
CN(C)c1ccc(CNC(=O)CN2CCSc3ccc(S(=O)(=O)N(C)C)cc32)cc1	-15%	nt	nt	nt	nt	nt
OC1OC[C@@H](O)[C@H](O)[C@H]1O (stereo partly drawn)	-1%	1%	-2%	0%	nt	nt
CC(C)c1ccc(CNC(=O)C(=O)NCC2CCCO2)cc1 (stereo not drawn)	0%	0%	-1%	8%	-2%	14%
CCOC(=O)N1CCN(C(=O)C2CCC(=O)N(Cc3ccc(Cl)cc3)C2)CC1 (stereo not drawn)	0%	8%	6%	0%	nt	nt
COc1ccc(N=Nc2cc(C)ccc2O)cc1	0.48µM*	0.4µM*	1.1µM*	3.7µM*	nt	nt
CCc1ccc(C(=O)/C=C/c2cnn(C)c2C)s1	0.6µM*	3.5µM*	4µM*	13µM*	-6%	13µM*
COc1ccc(NC(=O)c2ccc(NC(=O)c3ccco3)cc2)c(OC)c1	-3%	13%	-2%	-5%	nt	nt
Cc1cc(C(=O)O/N=C(\N)c2ccc(C(C)(C)C)cc2)no1	6µM*	1.8µM*	3.5µM*	10%	nt	nt
O=c1[nH]cnc2sc(-c3ccccc3)cc12	15µM*	?	20%	19%	-7%	16%
CSc1nnc(NC(=O)c2ccc(S(=O)(=O)N(C)C)cc2)s1	11µM*	0.56µM*	1.6µM*	?	-3%	13µM*
CC(C)(C)c1ccc(C(=O)Nc2sc3c(c2C(=O)O)CCC3)cc1	11µM*	-18%	-15%	-6%	-1%	nt
Cc1ccccc1C(=O)NCCOc1ccccc1Cl	8.5µM*	0.56µM*	0.63µM*	5.8µM*	nt	nt
Cc1nnc(NC(=O)c2ccc(N3CCCC3=O)cc2)s1	24µM*	2.2µM*	?	?	nt	nt
COc1ccc(O)c(/C=C(\C#N)C(=O)Nc2cccnc2)c1	4.8µM*	21%	8%	?	-4%	5%
COc1ccc(OC)c(C2CC(=O)N(c3cccc(C)c3)C3=C2C(=O)OC3)c1 (stereo not drawn)	-4%	nt	nt	nt	nt	11%
CCn1cc(Br)c(C(=O)NC(=S)Nc2ccc(C(=O)OC)cc2)n1	-3%	17%	4%	12%	10%	20%
COc1ccc(CC(=O)O/N=C(\N)c2ccc(OC)cc2)cc1	?	24%	10%	7%	nt	nt
N#C/C(=C\c1ccccc1O)C(=O)Nc1ccccn1	4.8µM*	20%	-6%	5%	nt	nt
COc1ccc(C(=O)/C=C/c2cn(CC(O)CN3CCOCC3)c3ccccc23)cc1 (stereo not drawn)	15µM*	1%	10%	-7%	1%	-51%
O=C(N/N=C/c1cccnc1)c1ccc(F)cc1	13µM*	?	27%	14%	nt	nt
CCOc1ccc(Nc2nc(N)c3ccccc3n2)cc1	0.43µM*	0.71µM*	0.89µM*	0.58µM*	nt	nt
SMILES	FLuc counter	Rab9 promoter act	NPC1 prom act	ELG1 genotox	Luc counter	SMN2 splice up
O=C(O)c1ccc(-n2c(/C=C\c3ccc(O)cc3)nc3ccccc3c2=O)cc1	?	nt	nt	nt	nt	-9%
Cc1ccc(S(=O)(=O)c2cnc(SCC(=O)Nc3ccc4c(c3)OCCO4)[nH]c2=O)cc1C	11µM*	nt	nt	nt	nt	-3%
CN(C(=O)CSc1nc2ccccc2o1)C1CCCCC1	7.6µM*	2.8µM*	2.2µM*	?	nt	nt
CC(N)(C(=O)O)c1ccc(P(=O)(O)O)cc1 (stereo not drawn)	nt	nt	nt	nt	nt	-9%
CCCC(=O)Nc1nnc(S(=O)(=O)N(CC)c2ccc(OC)cc2)s1	0%	11%	-2%	-1%	nt	nt
COc1ccc(-n2c(=O)cnc3cnc(Nc4ccccc4)nc32)cc1	nt	nt	nt	nt	-3%	-22%
O=C(Nc1ccc(F)cc1)C1C(c2ccccc2)C1(Cl)Cl (stereo not drawn)	5%	-7%	-4%	-1%	0%	-16%
Cc1ccc(NC(=S)N2CCOCC2)cc1	?	2%	-1%	0%	-1%	14%
COc1cc(-c2nc(-c3ccc(NC(=O)c4ccc5c(c4)OCO5)cc3)no2)cc(OC)c1OC	?	-1%	2%	13µM*	-9%	73%
Cc1ccc(NC(=O)CN2C(=O)S/C(=C/c3ccc(-c4cc(C(=O)O)ccc4C)o3)C2=O)cc1C	?	-1%	-1%	1%	3%	-11%
Cc1cccc(-n2ncc3c(NCCCn4ccnc4)ncnc32)c1	?	?	27%	?	5%	7.1µM*
CC(C)(C)c1cc(C(=O)N/N=C/c2ccccn2)n[nH]1	?	7%	13%	6%	nt	nt
CSc1ccccc1OCc1cc(C(=O)NC(C)CCn2cccn2)no1 (stereo not drawn)	?	1%	-3%	-3%	nt	nt
NC(N)=Nc1nc2cc([N+](=O)[O-])ccc2o1	?	9%	-1%	10%	-3%	nt
CCCSc1nnc2c(n1)OC(c1sccc1C)Nc1ccccc1-2 (stereo not drawn)	?	nt	nt	nt	nt	3.2µM*
Clc1ncnc2c1oc1ccccc12	9.5µM*	-1%	1%	?	-2%	13µM*
COC(=O)c1cc(C(=O)N2CCN(c3ccccc3OC)CC2)cc([N+](=O)[O-])c1	21µM*	-12%	-5%	0%	1%	nt
CC(=O)c1ccc(NC(=O)CN(C)CC(=O)Nc2cccc(F)c2)cc1	-4%	-2%	-1%	0%	-1%	-9%
CN1C2CCCC1CC(NC(=O)c1nn(C)c3ccccc13)C2 (stereo not drawn)	nt	4%[46.1 µM]	4%[46.1 µM]	nt	nt	nt
Cc1cc(C)cc(NC(=O)CN2C(=O)NC(C)(c3ccccc3)C2=O)c1 (stereo not drawn)	-20%	12%	-6%	2%	-2%	-11%
CCOC(=O)c1sc(/N=C/c2ccc(O)cc2O)cc1C	1.3µM*	9%	10%	7%	-10%	-2%
CC(=O)c1cc(C#N)c(SCc2ccncc2)nc1C	-2%	8%	1%	-4%	nt	nt
COc1ccc(-c2noc(CSc3nc(N)cc(=O)[nH]3)n2)cc1	21µM*	-2%	4%	0%	nt	nt
O=C(COC(=O)c1c(F)cccc1Cl)NC1CCCCC1	15µM*	?	?	?	nt	nt
COc1ccc(OC)c(Nc2nc(-c3ccncc3)nc3ccccc23)c1	-1%	-14%	-24%	-3%	nt	nt
COc1cccc(C(=O)Nc2nc3c(s2)CN(C)CC3)c1	19µM*	?	?	18%	-22%	11%
COc1ccc(Cl)cc1NC(=O)CSc1nnc(-c2ccco2)o1	-8%	1%	-4%	1%	nt	nt
CCOc1ccc2nc(SCC(=O)c3ccccc3)sc2c1	15µM*	29%	16%	18µM*	1%	16%
